The nature of test [1]: qHTS assay to identify small molecule antagonists of the estrogen related receptor (ERR) signaling pathway from Tox21 library - cell viability counter screen (AID 1224834). Further: nearly all actives have a fitted effect of over 30% in size. The gist of the method: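 Fluorescence from CellTiter-Fluor gives the viability read-out, taken 30 min after reagent addition. Before that, ERR cells seeded 6 h earlier were incubated with compounds for 17.5 h at 37 C.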
(In general: In qHTS, concentration-response curves come from the screen itself.)

Test [2] concerns the target Luciferin 4-monooxygenase (Photinus pyralis) (UniProt P08659). Kind of test: qHTS assay to identify small molecule inhibitors of firefly luciferase (AID 1224835). Further: nearly all actives have a fitted effect of over 25% in size. Summed up:
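Inhibition of purified Photinus luciferase is measured by luminescence. Substrate levels (D-luciferin, ATP) sit at their KM values. Each compound is tested in a concentration series.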

Test [3] is described as follows: qHTS assay to identify small molecule agonists of the constitutive androstane receptor (CAR) signaling pathway - cell viability counter screen (AID 1224836). Further: nearly all actives have a fitted effect of over 45% in size. Summed up: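 Viability read-out: CellTiter-Fluor fluorescence after 23 h compound exposure at 37 C/5% CO2 in double-stable HepG2-CYP2B6-hCAR cells, with PK11195 present at 0.75 uM final; compounds tested in 15-point titration.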

Test [4] has as its target Nuclear receptor subfamily 1 group I member 3 (Homo sapiens) (UniProt Q14994). Kind of test: qHTS assay to identify small molecule antagonists of the constitutive androstane receptor (CAR) signaling pathway (AID 1224838).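 Further: HepG2 cells stably expressing hCAR with CYP2B6 luciferase reporter stimulated by CITCO; nearly all actives have a fitted effect of over 40% in size.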 The gist of the method:
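HepG2-CYP2B6-hCAR cells; 4 h pre-incubation; cpd (15 conc) + CITCO 50 nM final; 24 h, 37 C/5% CO2; ONE-Glo, luminescence.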

Test [5] has the same target. Kind of test: qHTS assay to identify small molecule agonists of the constitutive androstane receptor (CAR) signaling pathway (AID 1224839). Further: nearly all actives have a fitted effect of over 15% in size. Further: potency means the concentration at half of the fitted maximal effect.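 On activation: HepG2 cells stably carrying human CAR and a CYP2B6 luciferase reporter.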 The gist of the method: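 Luminescence read-out (ONE-Glo, 30 min, room temperature) from double-stable HepG2-CYP2B6-hCAR cells exposed 24 h to 15-point compound series in presence of 0.75 uM PK11195 final.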
The nature of test [6]: qHTS assay to identify small molecule antagonists of the estrogen related receptor signaling pathway with the pleiotropic PPARgamma coactivator (PGC) from Tox21 10K library - cell viability counter screen (AID 1224840; active means well fitted cell-killing curve with a large enough effect in the repeat runs, not every such curve was filed as active; further: nearly all actives have a fitted effect of over 40% in size). Summed up: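 PGC/ERR cells, 2,000/well; 6 h pre-incubation 37 C/5% CO2; cpd in DMSO via pin tool; 17.5 h 37 C; CellTiter-Fluor, 30 min; fluorescence.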
The nature of test [7]: qHTS assay to identify small molecule antagonists of the estrogen related receptor signaling pathway with the pleiotropic PPARgamma coactivator (PGC) from Tox21 10K library (AID 1224841; call rule not given here; further: actives are mostly falling curves and most rising ones were filed inactive; nearly all actives have a fitted effect of over 50% in size). The gist of the method: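 PGC/ERR cell line, 2,000 cells/well; 6 h pre-incubation 37 C/5% CO2; compounds (DMSO) pinned in; 18 h, 37 C; One-Glo, 30 min RT; luminescence.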
The nature of test [8]: qHTS assay to identify small molecule agonists of the estrogen related receptor signaling pathway with the pleiotropic PPARgamma coactivator (PGC) from Tox21 10K library (AID 1224842). Further: nearly all actives have a fitted effect of over 15% in size. The gist of the method:
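Luminescence from One-Glo (30 min, room temperature) measured after PGC/ERR cells had 18 h at 37 C with pinned compound (23 nL in DMSO). Cells had been seeded at 2,000 per well and pre-incubated 6 h.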

Test [9] deals with Thyrotropin receptor (Homo sapiens) (UniProt P16473). Kind of test: qHTS assay to identify small molecule agonists of the thyroid stimulating hormone receptor (TSHR) signaling pathway (AID 1224843; calls by dose curve; further: nearly all actives have a fitted effect of over 45% in size). The gist of the method:
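Screening of the Tox21 10K collection used HEK293 cells engineered with TSHR at 800 cells per well. After a 30-min room-temperature compound exposure, HTRF cAMP reagents were added and fluorescence recorded 1 h later.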

The nature of test [10]: qHTS assay to identify small molecule agonists of the hypoxia (HIF-1) signaling pathway - cell viability counter screen (AID 1224844; calls by dose curve; further: nearly all actives have a fitted effect of over 50% in size). The gist of the method:
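ME-180 HRE-bla cells, 2,000/well, 0.5% dialyzed FBS; 5 hr settle, 17 hr compound at 37C/5% CO2; CCF4-AM reporter read first, then CellTiter-Glo luminescence after 30 min RT.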

Test [11] in a line: qHTS assay to identify small molecule agonists of H2AX (AID 1224845; active means well fitted activation curve with a large enough effect in the signal ratio in the repeat runs, not every such curve was filed as active; the % refers to the signal ratio). The gist of the method: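 Phospho-H2AX Ser139 measured by HTRF (ex 320 nm; em 665 and 620 nm) after 24 hr antibody incubation. Compounds, 15 concentrations, 0.76% DMSO, were applied to CHO-K1 cells for 3hr at 37C before lysis.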
Test [12] can be described thus: qHTS assay to identify small molecule agonists of the hypoxia (HIF-1) signaling pathway (AID 1224846; active means well fitted activation curve with a large enough effect in the signal ratio in the repeat runs, not every such curve was filed as active; the % refers to the signal ratio). The gist of the method:
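Cell line: CellSensor HRE-bla ME-180; 2,000 cells/well; 0.5% dialyzed FBS; 5 h preincubation; DMSO compound pin transfer; 17 h, 37C, 5% CO2; CCF4-AM added; bla FRET signal scored for activation.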

Test [13] in a line: qHTS assay to identify small molecule agonists of H2AX - cell viability counter screen (AID 1224847; calls by dose curve;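 further: wild-type CHO-K1 cells; top concentration of the series differs between compounds; nearly all actives have a fitted effect of over 30% in size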). The gist of the method: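 CHO-K1 wt, 1000 cells/well, o/n 37C; cpds 15 conc, 3 h 37C, 0.76% DMSO; CellTiter-Glo, 30 min RT, luminescence.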
Test [14] in a line: qHTS assay to identify small molecule agonists of the estrogen related receptor (ERR) signaling pathway from Tox21 library (AID 1224849; calls by dose curve; further: nearly all actives have a fitted effect of over 15% in size). The settings on record: ERR reporter cell line, ONE-Glo luciferase, 18 h; at 92.4 µM (top of the series) unless noted. Summed up: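 ERR cells, 6 h pre-incubation 37 C/5% CO2; cpd in DMSO pinned; 18 h 37 C; ONE-Glo added, 30 min RT; luminescence read. Agonist mode, qHTS.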

Test [15] in a line: qHTS RealTime-Glo MT Cell Viability Assay in HepG2 cells - 24 hour (AID 1224867). Further: nearly all actives have a fitted effect of over 50% in size. The gist of the method:
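Cell number in HepG2 cultures estimated from NanoLuc luminescence generated by metabolic reduction of a prosubstrate by living cells. The homogeneous, nonlytic format allowed repeated reads at 0, 8, 16, 24, 32 and 40 h of compound exposure.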

The nature of test [16]: qHTS RealTime-Glo MT Cell Viability Assay in HEK293 cells - 32 hour (AID 1224868). Further: top concentration of the series differs between compounds; nearly all actives have a fitted effect of over 50% in size. Summed up:
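Homogeneous bioluminescent viability format in HEK293 cells (600 cells/well). Following 5 h at 37 C/5% CO2, 23 nL compound was pintooled; the signal was measured repeatedly during 40 h incubation.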

The nature of test [17]: A CellTox Green Cytotoxicity Assay to monitor cytotoxicity in HEK293 cells - 0 hour (AID 1224869). Further: nearly all actives have a fitted effect of over 50% in size. Summed up:
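Nonlytic real-time cytotoxicity: HEK293 + CellTox Green reagent plated, 5 h preincubation, pintool compound addition (23 nL in DMSO), 37 C for 40 h, fluorescence measured at successive time points.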

The nature of test [18]: qHTS RealTime-Glo MT Cell Viability Assay in HepG2 cells - 40 hour (AID 1224870). Further: nearly all actives have a fitted effect of over 50% in size. Summed up:
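Real-time viability: cells seeded at 600 per well together with NanoLuc and cell-permeant prosubstrate, compounds added after 5 h incubation. Luminescence tracked at 0, 8, 16, 24, 32 and 40 h of exposure.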

The nature of test [19]: qHTS assay to identify small molecule antagonists of the constitutive androstane receptor (CAR) signaling pathway - cell viability counter screen (AID 1224837). Further: nearly all actives have a fitted effect of over 45% in size. Summed up: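 HepG2-CYP2B6-hCAR cells, 2500/well, 4 hr pre-incubation; compound titration, 15 conc.; CITCO 50 nM final; 23 hr, 37 C/5% CO2; CellTiter-Fluor, fluorescence intensity.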
The nature of test [20]: qHTS assay to identify small molecule antagonists of the estrogen related receptor (ERR) signaling pathway from Tox21 library (AID 1224848). Further: nearly all actives have a fitted effect of over 50% in size. The gist of the method:
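Antagonist-mode screen of the Tox21 10K library in an NTP-provided ERR reporter cell line; 18 h compound exposure at 37 C, luminescence measured with ONE-Glo.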

Values without a mark were called inactive. Results filed as inconclusive are left out. The source made the active and inactive calls. Unless noted, the call rests on the fitted dose curve; in most records, active means well fitted curve in the direction sought with a large enough effect in the repeat runs; inconclusive means weak or mixed curves; inactive means no such curve, though single readings can be large; an effect the other way counts as inactive or inconclusive.
On the % scale 0 is the no-effect control and ±100 the full control effect.

Chain of Nuclear receptor subfamily 1 group I member 3 (Homo sapiens) (Q14994 whole entry, looked up): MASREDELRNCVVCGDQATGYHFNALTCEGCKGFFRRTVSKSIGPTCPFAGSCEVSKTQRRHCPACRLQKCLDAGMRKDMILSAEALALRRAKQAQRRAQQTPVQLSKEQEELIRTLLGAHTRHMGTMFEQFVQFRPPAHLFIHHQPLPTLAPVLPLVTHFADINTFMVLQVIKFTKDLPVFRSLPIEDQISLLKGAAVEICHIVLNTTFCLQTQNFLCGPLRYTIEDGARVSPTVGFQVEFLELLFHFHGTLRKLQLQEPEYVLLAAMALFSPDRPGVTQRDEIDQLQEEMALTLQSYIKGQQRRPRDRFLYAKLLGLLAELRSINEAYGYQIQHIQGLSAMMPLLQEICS
Chain of Thyrotropin receptor (Homo sapiens) (P16473 whole entry, looked up): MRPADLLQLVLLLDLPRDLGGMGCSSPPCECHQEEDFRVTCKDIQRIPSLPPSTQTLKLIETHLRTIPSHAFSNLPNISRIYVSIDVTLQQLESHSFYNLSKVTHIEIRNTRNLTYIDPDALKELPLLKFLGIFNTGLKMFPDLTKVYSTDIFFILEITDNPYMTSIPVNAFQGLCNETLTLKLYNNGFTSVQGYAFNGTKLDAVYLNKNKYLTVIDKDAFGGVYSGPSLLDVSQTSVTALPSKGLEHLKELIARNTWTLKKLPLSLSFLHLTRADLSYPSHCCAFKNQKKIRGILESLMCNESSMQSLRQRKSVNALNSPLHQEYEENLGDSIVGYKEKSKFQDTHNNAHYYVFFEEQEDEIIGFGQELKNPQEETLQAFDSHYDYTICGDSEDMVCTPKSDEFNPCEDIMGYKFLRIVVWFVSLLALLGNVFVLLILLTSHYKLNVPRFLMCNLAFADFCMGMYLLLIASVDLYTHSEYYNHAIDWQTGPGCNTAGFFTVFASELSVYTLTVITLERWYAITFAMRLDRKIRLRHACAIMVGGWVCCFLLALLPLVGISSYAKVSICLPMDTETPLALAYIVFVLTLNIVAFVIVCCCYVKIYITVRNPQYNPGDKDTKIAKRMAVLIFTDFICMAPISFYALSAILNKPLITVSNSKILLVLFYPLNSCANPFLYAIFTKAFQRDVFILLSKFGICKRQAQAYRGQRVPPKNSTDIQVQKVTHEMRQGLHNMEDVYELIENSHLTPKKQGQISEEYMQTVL
Chain of Luciferin 4-monooxygenase (Photinus pyralis) (P08659 whole entry, looked up): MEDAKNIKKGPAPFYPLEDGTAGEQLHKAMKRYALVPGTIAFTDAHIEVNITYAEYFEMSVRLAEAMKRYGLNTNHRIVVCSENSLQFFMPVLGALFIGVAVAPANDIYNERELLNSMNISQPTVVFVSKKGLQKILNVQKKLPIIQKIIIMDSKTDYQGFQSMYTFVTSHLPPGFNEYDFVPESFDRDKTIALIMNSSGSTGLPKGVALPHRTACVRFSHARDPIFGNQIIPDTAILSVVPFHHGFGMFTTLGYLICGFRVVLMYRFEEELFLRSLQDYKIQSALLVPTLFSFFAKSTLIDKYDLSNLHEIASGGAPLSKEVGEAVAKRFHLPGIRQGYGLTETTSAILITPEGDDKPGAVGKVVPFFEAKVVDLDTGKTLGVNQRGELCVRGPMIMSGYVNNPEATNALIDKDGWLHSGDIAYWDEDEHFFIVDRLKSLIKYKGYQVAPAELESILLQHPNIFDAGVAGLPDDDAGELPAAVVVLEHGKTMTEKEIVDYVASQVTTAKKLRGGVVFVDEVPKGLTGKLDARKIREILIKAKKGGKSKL

With `CC1=C(C(=O)O)N2C(=O)[C@@H](N)[C@H]2SC1`, the viability change, negative = cytotoxic is 3.67% [at 19 µM] in test [1], 4.01% [at 19 µM] in [3] and -5.15% [at 19 µM] in [6]. Also, the activity change, negative = inhibition in test [2] is -0.398% [at 23.6 µM]. Further, the results for the activity, negative = inhibition in [4] and in test [7] were 17.2% [at 19 µM] and 1.75% [at 19 µM], respectively. The activation in test [5] is -1.84% [at 19 µM]; in test [8], 0.483% [at 19 µM]; in test [9], 0.53% [at 19 µM]; in [12], -0.576% [at 15.8 µM]. For the same compound, the activity change, negative = cytotoxicity in test [10] was 0.296% [at 15.8 µM]; in [13], -3.1% [at 31.6 µM]; in test [15], 0.806% [at 15.8 µM]. Moreover, in test [11], the activation (H2AX phosphorylation) is -1.16% [at 31.6 µM]. In test [14], the activity change, positive = activation is 3.36% [at 19 µM]. Moreover, the results for the activity change, negative = cytotoxic in [16] and in test [18] were 1.51% [at 15.8 µM] and 1.44% [at 15.8 µM], respectively. Besides, in test [17], the cytotoxicity is -3.35% [at 15.8 µM].
With `CC(C1CC1)C(O)(Cn1cncn1)c1ccc(Cl)cc1` (stereo not given), the Potency entry in test [1], in test [2], in [3], in [19], in test [6] and in test [9] was “inactive” each time. The Potency result in test [10], in [11], in [13], in [15] and in test [18] was “inactive” in each case. Besides, the call in test [12] was inactive.
As to `CC1CCC(=O)O1` (stereo not given), the Potency result in test [1], in test [2], in test [3], in test [19], in test [6] and in test [7] was “inactive” in each case. For the same compound, the Potency entry in test [9], in test [10], in test [11], in test [13], in [15] and in test [16] was “inactive” each time. The Potency result in [17] and in test [18] was “inactive” each time. The compound was called inactive in test [8] and in [12]. The activity change, positive = activation in [14] is -6.79%.
As for `CCc1cc2c(s1)-n1c(C)nnc1CN=C2c1ccccc1Cl`, the Potency result in test [1], in [2], in [3], in test [19], in [5] and in [6] was “inactive” throughout. Further, the Potency result in [7], in [10], in test [11], in [13], in [20] and in test [15] was “inactive” each time. In addition, the Potency entry in test [18] is “inactive”. The compound was called inactive in [8] and in test [12].
As to `OC(Cn1cncn1)(c1ccc(F)cc1)c1ccccc1F` (stereo not given), the Potency result in test [1], in test [2], in test [3], in test [19], in test [6] and in test [9] was “inactive” throughout. Besides, the Potency result in test [10], in test [11], in [15], in test [16], in [17] and in [18] was “inactive” each time.
Regarding `COC(C)(C)C`, the Potency entry in test [1], in [2], in test [3], in test [19], in test [6] and in [9] was “inactive” each time. Moreover, the Potency result in [10], in test [11], in test [13], in [15], in [16] and in test [17] was “inactive” in each case. In addition, the Potency entry in test [18] is “inactive”. In addition, the outcome in test [12] was inactive.
`CCN(CC)c1nc(C)cc(OP(=S)(OC)OC)n1`: the Potency entry in test [1], in test [2], in test [3], in test [4], in test [6] and in test [9] was “inactive” in each case. Besides, the Potency entry in test [10], in test [11], in [13], in test [15], in test [17] and in [18] was “inactive” in each case. Further, the Potency in test [5] is 48.6 µM (active). Also, in test [12], the compound was classed as inactive.
With `CCC(Cl)[N+](=O)[O-]` (stereo not given), the Potency result in test [1], in [2], in test [3], in test [4], in test [5] and in test [6] was “inactive” throughout. Moreover, the Potency entry in test [7], in [9], in test [10], in [11], in test [13] and in test [15] was “inactive” each time. Moreover, the Potency result in [16], in test [17] and in [18] was “inactive” each time. Further, the compound was classed as inactive in test [8] and in [12]. Besides, in test [14], the activity change, positive = activation is -7.71%.

The values are drawn from PubChem BioAssay (Tox21).
